Hits are enriched below; roughly 1.1% of the tested compounds scored in any of these assays.
E coli RNAP: E. coli RNAP inhibitors, biochemical; AID 559, 2006; E. coli RNA polymerase, fluorescence transcription assay; DNA-directed RNA polymerase subunit beta (Escherichia coli (strain K12)), P0A8V2; inhibition, %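 (tested at 10 µM)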; 62,000 tested, 0.2% active; in the data active = inhibition above about 20%;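 also: 0% = enzyme without compound and 100% = no enzyme blank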
CatG inh: human cathepsin G inhibitors, primary screen, biochemical, pooled compound mixtures, AMC fluorescence; inhibition, % at 5 µM (by protocol); purified enzyme, AMC-tetrapeptide fluorescence; 62,000 tested, 0.2% active; P08311;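 active = inhibition above 20% in each of the two mixture wells holding the compound; inactive = inhibition of 20% or less in either well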;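 also: 0% = enzyme control without mixture and 100% = blank lacking enzyme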
Target sequence (P08311 21-244 limits assumed): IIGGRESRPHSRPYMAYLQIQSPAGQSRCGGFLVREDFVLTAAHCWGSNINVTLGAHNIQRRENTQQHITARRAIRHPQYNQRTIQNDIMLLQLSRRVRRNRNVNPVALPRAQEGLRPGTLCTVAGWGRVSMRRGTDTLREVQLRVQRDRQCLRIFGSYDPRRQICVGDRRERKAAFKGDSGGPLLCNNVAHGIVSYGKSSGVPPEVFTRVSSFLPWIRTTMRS
FXIa mix inh: FXIa protease inhibitors in compound pools, primary screen, biochemical, 10-compound mixtures; Coagulation factor XI (Homo sapiens), P03951; purified FXIa, fluorogenic substrate, pooled mixtures; inhibition, % at 5 µM; 62,000 tested, 0.19% active;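 also: each value is inhibition by a whole ten-compound pool holding the compound; 0% = enzyme with no mixture and 100% = wells lacking enzyme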
FXIIa inh mix: human factor XIIa inhibitors, primary screen, biochemical, pooled compound mixtures, fluorogenic substrate | Coagulation factor XII (Homo sapiens), P00748 | inhibition, % at 5 µM | 62,000 tested, 0.2% active | purified FXIIa;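 also: 0% = enzyme without compound and 100% = no enzyme blank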
BAP1 inh: inhibitors of BAP1 deubiquitinase, primary screen, biochemical, Ub-AMC fluorescence, kinetic. calls only at 20 µM. 72,000 tested, 0.48% active. AID 436, 2006. recombinant BAP1, Ub-AMC hydrolysis fluorescence kinetic; stronger effect = lower value. Ubiquitin carboxyl-terminal hydrolase BAP1 (Homo sapiens), Q92560;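 active = activity remaining at or below 50% of control, provided the compound also passes the data quality filters; inactive = the rest, including low values that fail the filters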;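 also: 100% = DMSO wells rate and 0% = substrate alone blank rate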
C1s inh: complement C1s protease inhibitors, primary screen, biochemical, 10-compound mixtures; 62,000 tested, 0.16% active; purified C1s, fluorogenic AMC substrate, pooled mixtures; mean inhibition % of two 10-compound mixtures (stronger effect = higher value), % at 5 µM (by protocol); AID 538, 2006; Complement C1s subcomponent (Homo sapiens), P09871;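 active = inhibition above 20% in each of the two 10-compound mixture wells holding the compound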;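 also: 0% = enzyme wells lacking compound mixture and 100% = no-enzyme blank wells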
BAP1 inh confirm: BAP1 deubiquitinase inhibitors, hit retest, confirmation, orthogonal assay, biochemical, Ub-ethyl ester substrate, HPLC readout; shares compounds with BAP1 inh; purified BAP1, Ub-ethyl ester hydrolysis; stronger effect = lower value; AID 753, 2007; % of control activity, % at 20 µM; 310 tested, 8% active;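 active = percent of control activity at or below 60%; inconclusive = HPLC trace unusable from injection failure or solvent front hiding peaks; inactive = the rest, plus ubiquitin peak ratio over a set limit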
Numbers without * were called inactive; i = inactive; ? = inconclusive; nt = no result given; + = active, no number. Rule as the data show it, unless noted: active = inhibition above about 20% (passing the limit was not always enough); inactive = the rest.

SMILES | E coli RNAP | CatG inh | FXIa mix inh | FXIIa inh mix | BAP1 inh | C1s inh | BAP1 inh confirm
Cc1ccc(-n2ncc3c(=O)n(CC(=O)Nc4cccc(Cl)c4)cnc32)cc1C | -4 | 0 | 15 | 3 | + | -1 | 79
CCC(=O)N1N=C(c2c(-c3ccccc3)c3cc(Br)ccc3[nH]c2=O)CC1c1cccc([N+](=O)[O-])c1 (stereo not given) | nt | nt | nt | nt | i | nt | nt
O=C(Nc1nc(-c2nc3ccccc3s2)cs1)c1ccc(S(=O)(=O)N2CCOCC2)cc1 | 10 | -2 | 23 | 2 | + | -1 | 109
COc1ccc(NC(=O)c2c(NC(=O)CNCc3ccco3)sc3c2CCC3)c(OC)c1 | -1 | 6 | -1 | -19 | + | -27 | ?
Cc1cccn2c(=O)c(C=Nc3ccccc3)c(NCc3ccccc3)nc12 | nt | nt | nt | nt | i | nt | nt
O=C(Nc1nccs1)c1cnccn1 | -5 | -4 | 6 | 1 | i | -3 | nt
CCCc1cc(C(=O)NCCc2ccccc2)no1 | 10 | 9 | 1 | 3 | i | 8 | nt
O=C(c1ccc(-c2ccccc2)cc1)N1CCOCC1 | nt | nt | nt | nt | i | nt | nt
CCn1c(SCC(=O)Nc2ccc3c(c2)OCCO3)nnc1-c1ccco1 | 4 | 12 | 11 | -16 | i | 16 | nt
O=C(c1cccs1)c1ccc(-c2cccs2)s1 | 4 | -4 | -14 | 4 | + | -71 | 139
Cc1ccccc1N1CCN(c2ncnc3c2cnn3Cc2ccc(Cl)cc2)CC1 | -9 | -1 | 5 | -18 | + | -1 | 140
CC(C)c1nc(SCC(=O)Nc2ccc3c(c2)OCCO3)c2c(=O)n(C)c(=O)n(C)c2n1 | 8 | 13 | 10 | 5 | i | 8 | nt
CC(=O)Nc1sc2c(c1CN1CCN(c3ccccn3)CC1)CCCC2 | 6 | -3 | -2 | 8 | i | -1 | nt
CCc1nc(SCC(=O)Nc2ccc3c(c2)OCCO3)c2oc3ccccc3c2n1 | -10 | -1 | 6 | 3 | + | -2 | ?
Cc1cc(C)cc(OCc2nnc(SCC(=O)N3CCN(c4ccccc4)CC3)o2)c1 | 3 | 4 | 8 | 10 | + | 1 | 94
N#Cc1c(NC(=O)CN2CCN(S(=O)(=O)c3ccc4c(c3)OCCO4)CC2)sc2c1CCC2 | 6 | 33 | 10 | 4 | + | 5 | 104
CC(C)C(=O)Nc1sc2c(c1C#N)CCC2 | nt | nt | nt | nt | i | nt | nt
CCOC(=O)Cn1nnnc1CN(Cc1ccc(OC)cc1)Cc1cc2cc(CC)ccc2[nH]c1=O | 11 | 1 | 7 | 7 | + | 5 | 97
Cc1cc(C)nc(NS(=O)(=O)c2ccc(NC(=O)c3cc([N+](=O)[O-])ccc3Cl)cc2)n1 | nt | nt | nt | nt | i | nt | nt
Cc1ccc(NC(=O)C2C3C=CC(O3)C2C(=O)O)c(Br)c1 (stereo not given) | nt | nt | nt | nt | i | nt | nt
O=C1CN(CC(=O)N2CCCCC2)c2ccccc2O1 | -2 | 9 | 0 | 5 | i | 5 | nt
CC(C)c1nc(SCC(=O)Nc2cccc(C(F)(F)F)c2)c2c(=O)n(C)c(=O)n(C)c2n1 | 6 | -3 | 5 | 16 | + | -16 | 103
Cc1cccc(-n2c(=O)[nH]c3c(C(N)=O)nc(-c4ccccc4Cl)nc32)c1 | -2 | -2 | 8 | 1 | + | -41 | 139
CC(=O)C(C(C)=O)c1c(Cl)c(O)c(O)c2c(C(=O)c3ccccc3)coc12 | 32* | -2 | 10 | 10 | + | -18 | 64
CCOC(=O)COc1nc(C)c(Br)c(OC)n1 | 6 | 7 | 9 | 8 | + | 12 | 71
SMILES | E coli RNAP | CatG inh | FXIa mix inh | FXIIa inh mix | BAP1 inh | C1s inh | BAP1 inh confirm
O=C(Nc1nc(-c2cccs2)c(C(=O)C(F)(F)F)s1)c1ccc(F)cc1 | nt | nt | nt | nt | i | nt | nt
COc1ccc(N2CSC3=C(C#N)C(c4ccc(OC)c(OC)c4)CC(=O)N3C2)c(OC)c1 (stereo not given) | 6 | -31 | -33 | 3 | i | -80 | nt
O=[N+]([O-])c1ccc(N2CCOCC2)cc1SCCO | nt | nt | nt | nt | i | nt | nt
Cc1nc(SCC(=O)Nc2ccc3c(c2)OCCO3)c2oc3ccccc3c2n1 | 1 | -16 | -27 | 7 | nt | -94 | nt
CCC(=O)N1CCc2cc(S(=O)(=O)NC(C(=O)NCc3ccc(C)cc3)C(C)C)ccc21 (stereo not given) | -2 | 0 | 10 | 3 | + | -6 | i
COc1ccc(C2CC(=O)N3CN(c4ccc(C)c(Cl)c4)CSC3=C2C#N)cc1OC (stereo not given) | 4 | -6 | -4 | -16 | + | -29 | ?
Cc1ccc(Cl)cc1N1CCN(C(c2ccc(C#N)cc2)c2nnnn2C2CCCC2)CC1 (stereo not given) | 7 | 10 | 36 | 2 | + | 19 | 68
COc1ccc(-n2c(SCC(=O)Nc3ccc4c(c3)OCO4)nc3c(c2=O)SCC3)cc1 | -4 | 0 | 7 | 3 | + | -2 | 105
CCOC(=O)C1=C(C)N=c2s/c(=C/c3ccco3)c(=O)n2C1c1cccc(OC)c1 (stereo not given) | 3 | 21 | 10 | -20 | + | 13 | 66
O=C(Nc1nc2c(s1)CCCC2)C1COc2ccccc2O1 (stereo not given) | 4 | 4 | 9 | 2 | i | -20 | nt
C=CCn1c(SCCCCCC)nc(O)cc1=O | nt | nt | nt | nt | + | nt | 83
c1ccc(CC2NCCc3c2[nH]c2ccccc32)cc1 (stereo not given) | nt | nt | nt | nt | i | nt | nt
COc1ccc(C2CC(C(F)(F)F)n3nc(C(=O)Nc4cccc(C(F)(F)F)c4)c(Cl)c3N2)cc1 (stereo not given) | nt | nt | nt | nt | i | nt | nt
COc1ccccc1OCc1ccc(C(=O)n2nc(C)c(Cl)c2C)o1 | 2 | 6 | 19 | -9 | + | -2 | 128
Cc1cc(C)n(-c2ccc(C(=O)OCC(=O)c3ccc(Br)s3)cc2)n1 | -6 | -13 | -1 | -1 | + | -15 | 80
O=C(CSc1nc2c(c(=O)n1-c1ccc(Cl)cc1)SCC2)Nc1ccc2c(c1)OCCO2 | 11 | 9 | 4 | 7 | + | 0 | 49*
Cc1ccccc1C(=O)Nc1ccc(Cl)cn1 | 12 | -1 | -3 | 32 | i | 9 | nt
COc1ccc(-c2cc3c(=O)n(CC(=O)NC4CCN(Cc5ccccc5)CC4)ncn3n2)cc1 | 5 | -4 | -3 | 2 | + | 6 | 87

Screens: PubChem, several laboratories
